# Test results: PubChem BioAssay (Tox21)
# Several values for one entry are separate records, joined by “and”; a condition that tells them apart may be missing. Equal values may be shown once. Results filed as inconclusive are left out. More than one record can exist for a structure, and the calls need not agree. Activity calls are given as the source filed them. Unless noted, calls follow the shape of the full dose curve.
# Test: qHTS assay for small molecule agonists of the p53 signaling pathway (AID 651631); also: nearly all actives have a fitted effect of over 15% in size; also: potency is read from the fitted curve at half-maximal effect
# Conditions: HCT-116 p53RE-bla reporter, beta-lactamase FRET ratio, 16 h; series mostly up to 73.3 µM; activation: at the top concentration
# Procedure, shortened: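 Read-out is beta-lactamase FRET fluorescence measured 2 h after substrate addition at room temperature, in HCT-116 cells with a p53 response element-driven reporter exposed to compounds for 16 h at 37 °C.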
# % is scaled to controls: 0 for no effect and ±100 for the full control effect.
Compound,activation,Potency
CCN(CC)C1CCCCC1,-1.51% (inactive),–
Cc1ccc(-c2nc3ccc(C)cn3c2CC(=O)N(C)C)cc1,4.1% (inactive),–
O=[N+]([O-])CCO,2.28% [at 95.1 µM] (inactive),–
CCOC(=O)Nc1cccc(OC(=O)Nc2ccccc2)c1,-3.98% (inactive),–
CCOc1cc(OP(=S)(OC)OC)nc(CC)n1,-2.65% (inactive),–
N#CC(Br)(Br)C(N)=O,-5.29% (inactive),–
COC(=O)c1ccc(CBr)cc1,-4.08% [at 95.1 µM] (inactive),–
COP(=O)(OC)O/C(C)=C/C(=O)N(C)C,-1.03% [at 95.1 µM] (inactive),–
CC(C)N(Cc1ccccc1)C(=O)C(C)(C)C,3.38% (inactive),–
CCNP(=S)(OC)O/C(C)=C/C(=O)OC(C)C (centres undefined),-2.29% (inactive),–
O=C1C2CC=CCC2C(=O)N1SC(Cl)(Cl)Cl (centres undefined),–,5.96 µM (active)
Clc1ccc(C(Cl)(Cl)Cl)cn1,4.17% (inactive),–
O=c1[nH]oc2c1CCNC2,-3.01% (inactive),–
Clc1cc2c(cc1Cl)Oc1cc(Cl)c(Cl)cc1O2,-5.64% [at 0.337 µM] (inactive),–
C#CCOC(=O)/C=C(C)/C=C/CC(C)CCCC(C)C (centres undefined),-2.07% (inactive),–
CN1COCN(Cc2cnc(Cl)s2)/C1=N\[N+](=O)[O-],-3.17% (inactive),–
C=CC=O,-3.39% [at 95.1 µM] (inactive),–
c1cncc([C@@H]2CCCCN2)c1,-1.6% (inactive),–
COC(=O)c1ccccc1CS(=O)(=O)NC(=O)Nc1nc(OC)cc(OC)n1,-2.57% (inactive),–
CC(C)c1ccc(O)cc1,2.71% (inactive),–
CC(C)C(C)(N)C#N (centres undefined),-0.997% (inactive),–

# Test: qHTS assay for small molecules that induce genotoxicity in human embryonic kidney cells expressing luciferase-tagged ATAD5 (AID 651632; active = well fitted activation curve with a large enough effect in the repeat runs; also: nearly all actives have a fitted effect of over 15% in size)
# Conditions: HEK293T ATAD5-luciferase induction, 16 h; series mostly up to 83.3 µM; activation: at the top concentration
# Procedure, shortened: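 A rise in luciferase signal from ATAD5-tagged HEK293T cells marks genetic stress. Cells were exposed to compounds for 16 hr at 37C, 5% CO2, then luciferase was quantified after a 30 min room-temperature incubation with Amplite.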
Compound,activation,outcome
CCOP(=S)(OCC)SCCl,-2.7% (inactive),–
CCN[C@@H](C)Cc1cccc(C(F)(F)F)c1,1.96% (inactive),–
CN(C)CCc1c[nH]c2cccc(OP(=O)(O)O)c12,1.91% (inactive),–
CCN(CC)C1CCCCC1,1.12% (inactive),–
C[C@H](N)C(=O)c1ccccc1,–,inactive
C=C(Cl)CCl,-3.87% (inactive),–
N[C@@H](Cc1ccc(Oc2cc(I)c(O)c(I)c2)c(I)c1)C(=O)O,-8.4% (inactive),–
O=[N+]([O-])CCO,-4.18% [at 95.3 µM] (inactive),–
O=C(Cl)C(Cl)(Cl)Cl,3.22% [at 95.3 µM] (inactive),–
CCOC(=O)Nc1cccc(OC(=O)Nc2ccccc2)c1,7.3% (inactive),–
CCOc1cc(OP(=S)(OC)OC)nc(CC)n1,1.26% (inactive),–
S=C=S,–,inactive
O=P(O)(O)c1ccccc1,1.08% (inactive),–
N#CC(Br)(Br)C(N)=O,2.88% (inactive),–
COP(=O)(OC)O/C(C)=C/C(=O)N(C)C,0.756% [at 95.3 µM] (inactive),–
CC(C)N(Cc1ccccc1)C(=O)C(C)(C)C,-3.22% (inactive),–
CCCC(C)(COC(N)=O)COC(N)=O,–,inactive
CCOP(=O)(CN(CCO)CCO)OCC,0.492% (inactive),–
CC(C)(C)c1cc(O)ccc1O,–,inactive

Compound,activation,outcome
N#CN=C1SCCN1Cc1ccc(Cl)nc1,1.59% (inactive),–
CCNP(=S)(OC)O/C(C)=C/C(=O)OC(C)C (centres undefined),-1.83% (inactive),–
O=C1C2CC=CCC2C(=O)N1SC(Cl)(Cl)Cl (centres undefined),–,inactive
Clc1ccc(C(Cl)(Cl)Cl)cn1,-1.95% (inactive),–
O=c1[nH]oc2c1CCNC2,-3.27% (inactive),–
Clc1cc2c(cc1Cl)Oc1cc(Cl)c(Cl)cc1O2,0.775% [at 0.33 µM] (inactive),–
C#CCOC(=O)/C=C(C)/C=C/CC(C)CCCC(C)C (centres undefined),5.18% (inactive),–
CN1COCN(Cc2cnc(Cl)s2)/C1=N\[N+](=O)[O-],2.75% (inactive),–
ClC1=C(Cl)C2(Cl)C(CBr)CC1(Cl)C2(Cl)Cl (centres undefined),–,inactive
C=CC=O,0.905% [at 95.3 µM] (inactive),–
c1cncc([C@@H]2CCCCN2)c1,2.93% (inactive),–
COC(=O)c1ccccc1CS(=O)(=O)NC(=O)Nc1nc(OC)cc(OC)n1,2.71% (inactive),–
COC1=CC(=O)O[C@@H](/C=C/c2ccccc2)C1,1.94% [at 95.3 µM] (inactive),–
CC(C)c1ccc(O)cc1,-2.92% (inactive),–
CCCCS(=O)(=O)Cl,1.99% (inactive),–
CCC(C(N)=O)N1CCCC1=O (centres undefined),-0.816% (inactive),–
CC(C)C(C)(N)C#N (centres undefined),-0.91% (inactive),–
N#CN,–,inactive
COc1cc(CCN)cc(OC)c1OC,2.16% [at 95.3 µM] (inactive),–

# Test: qHTS assay for small molecule agonists of the p53 signaling pathway - cell viability (AID 651633); also: nearly all actives have a fitted effect of over 30% in size; also: potency is read from the fitted curve at half-maximal effect
# Conditions: p53RE-bla HCT-116 viability, ATP luminescence, 16 h; series mostly up to 83.3 µM; activity change, negative = cytotoxicity: at the top concentration
# Procedure, shortened: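 p53RE-bla cells, seeded at 4,000 per well and rested 5 h at 37 C/5% CO2, received compounds in DMSO for 16 h at 37 C. CellTiter-Glo was then added, and luminescence was read after 30 min at room temperature to gauge cytotoxicity.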
Compound,"activity change, negative = cytotoxicity",Potency
CCOP(=S)(OCC)SCCl,-2.64% (inactive),–
CCN[C@@H](C)Cc1cccc(C(F)(F)F)c1,32.3% (inactive),–
CN(C)CCc1c[nH]c2cccc(OP(=O)(O)O)c12,8.34% (inactive),–
CCN(CC)C1CCCCC1,16.7% (inactive),–
C[C@H](N)C(=O)c1ccccc1,–,inactive
C=C(Cl)CCl,-4.78% (inactive),–
N[C@@H](Cc1ccc(Oc2cc(I)c(O)c(I)c2)c(I)c1)C(=O)O,8.47% (inactive),–
Cc1ccc(-c2nc3ccc(C)cn3c2CC(=O)N(C)C)cc1,6.39% (inactive),–
O=[N+]([O-])CCO,-15.6% [at 95.3 µM] (inactive),–
O=C(Cl)C(Cl)(Cl)Cl,-10.6% [at 95.3 µM] (inactive),–
CCOC(=O)Nc1cccc(OC(=O)Nc2ccccc2)c1,-3.85% (inactive),–
CCOc1cc(OP(=S)(OC)OC)nc(CC)n1,8.59% (inactive),–
S=C=S,–,inactive
O=P(O)(O)c1ccccc1,23.2% (inactive),–
N#CC(Br)(Br)C(N)=O,12.1% (inactive),–
COC(=O)c1ccc(CBr)cc1,15.9% [at 95.3 µM] (inactive),–
COP(=O)(OC)O/C(C)=C/C(=O)N(C)C,11.9% [at 95.3 µM] (inactive),–
CC(C)N(Cc1ccccc1)C(=O)C(C)(C)C,8.52% (inactive),–
CCCC(C)(COC(N)=O)COC(N)=O,–,inactive
CCOP(=O)(CN(CCO)CCO)OCC,-7.56% (inactive),–

Compound,"activity change, negative = cytotoxicity",Potency
CC(C)(C)c1cc(O)ccc1O,–,inactive and 29.8 µM (active)
N#CN=C1SCCN1Cc1ccc(Cl)nc1,2.44% (inactive),–
CCNP(=S)(OC)O/C(C)=C/C(=O)OC(C)C (centres undefined),13.5% (inactive),–
O=C1C2CC=CCC2C(=O)N1SC(Cl)(Cl)Cl (centres undefined),–,inactive
Clc1ccc(C(Cl)(Cl)Cl)cn1,7.56% (inactive),–
O=c1[nH]oc2c1CCNC2,15.2% (inactive),–
Clc1cc2c(cc1Cl)Oc1cc(Cl)c(Cl)cc1O2,-8.49% [at 0.33 µM] (inactive),–
C#CCOC(=O)/C=C(C)/C=C/CC(C)CCCC(C)C (centres undefined),-19.2% (inactive),–
CN1COCN(Cc2cnc(Cl)s2)/C1=N\[N+](=O)[O-],13.1% (inactive),–
ClC1=C(Cl)C2(Cl)C(CBr)CC1(Cl)C2(Cl)Cl (centres undefined),–,26.6 µM (active) and 61.1 µM (active)
C=CC=O,15.6% [at 95.3 µM] (inactive),–
c1cncc([C@@H]2CCCCN2)c1,4.19% (inactive),–
COC(=O)c1ccccc1CS(=O)(=O)NC(=O)Nc1nc(OC)cc(OC)n1,16.3% (inactive),–
COC1=CC(=O)O[C@@H](/C=C/c2ccccc2)C1,-16.8% [at 95.3 µM] (inactive),–
CC(C)c1ccc(O)cc1,20.5% (inactive),–
CCCCS(=O)(=O)Cl,-4.21% (inactive),–
CCC(C(N)=O)N1CCCC1=O (centres undefined),-11.6% (inactive),–
CC(C)C(C)(N)C#N (centres undefined),-10.1% (inactive),–
N#CN,–,inactive
COc1cc(CCN)cc(OC)c1OC,-5.14% [at 95.3 µM] (inactive),–
